Measured values published in PubChem BioAssay (EPA / NIEHS).
Activity calls are given as the source filed them. The calls were made as follows: active = hit-call score of the fitted dose curve at least 0.9, where 1 is the maximum; inactive = score below 0.9.

Legend:
Details in all cases: mRNA level, 48 h; actives raise or lower the signal
[1] = read-out: Early growth response protein 1 (EGR1) transcription factor, EGR1 (gene 1958); assay: LTEA_HepaRG_EGR1: Life Technologies and Expression Analysis (LTEA) Assay for Early growth response protein 1 (EGR1) transcription factor using HepaRG (AID 2283490)
Summary of the method: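 HepaRG, 48 h exposure, 8-pt half-log series from 100 uM, 0.5% DMSO vehicle; EGR1 transcript by TaqMan qRT-PCR (Fluidigm array), housekeeping-normalized; bidirectional fit relative to DMSO baseline.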

[2] = read-out: Ezrin (EZR), EZR (gene 7430); assay: LTEA_HepaRG_EZR: Life Technologies and Expression Analysis (LTEA) Assay for Ezrin (EZR) using HepaRG (AID 2283491)
Summary of the method: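 EZR transcript levels came from Fluidigm qRT-PCR and were normalized to three housekeeping genes after 48 h chemical exposure of HepaRG cells. Dosing used an 8-point half-log series with a 100 uM top concentration in 0.5% DMSO, tested in duplicate; both directions were fitted versus vehicle.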

[3] = read-out: Cytochrome P450 3A7 (Homo sapiens) (UniProt P24462); assay: LTEA_HepaRG_CYP3A7: Life Technologies and Expression Analysis (LTEA) Assay for CYP3A7 using HepaRG (AID 2283492)
Summary of the method: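 Cells were thawed, plated, cultured 48 h, then treated for a further 48 h with chemicals (eight-point half-log series from 100 uM, 0.5% DMSO). RNA was isolated and CYP3A7 expression quantified by qRT-PCR normalised to ACTB, GAPDH and POLR2A.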

[4] = read-out: CYP3A5 (gene 1577); assay: LTEA_HepaRG_CYP3A5: Life Technologies and Expression Analysis (LTEA) Assay for CYP3A5 using HepaRG (AID 2283493)
Summary of the method: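 mRNA levels were quantified by qRT-PCR on Fluidigm arrays and normalized to three housekeeping genes. Differentiated HepaRG cells received 48 h exposure (top 100 uM, half-log steps, 0.5% DMSO vehicle, duplicate); bidirectional fitting versus DMSO.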

[5] = read-out: Fatty Acid-Binding Protein 1 (FABP1), FABP1 (gene 2168); assay: LTEA_HepaRG_FABP1: Life Technologies and Expression Analysis (LTEA) Assay for Fatty Acid-Binding Protein 1 (FABP1) using HepaRG (AID 2283494)
Summary of the method: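 qRT-PCR readout of FABP1 transcript (normalized to three housekeeping genes) after 48 h chemical exposure of HepaRG cells; eight concentrations, half-log steps, max 100 uM, 0.5% DMSO vehicle; gain or loss fitted relative to DMSO baseline.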

[6] = read-out: Cytochrome P450 4A22 (Homo sapiens) (UniProt Q5TCH4); assay: LTEA_HepaRG_CYP4A22: Life Technologies and Expression Analysis (LTEA) Assay for Cytochrome P450 4A22 (CYP4A22) using HepaRG (AID 2283495)
Summary of the method: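 Cryopreserved HepaRG cells, plated and cultured 48 h, then switched to serum-free induction medium and treated 48 h (duplicates, up to 100 uM, half-log steps, 0.5% DMSO). Expression change of CYP4A22 was fitted bidirectionally against vehicle.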

[7] = read-out: Cytochrome P450 7A1 (Homo sapiens) (UniProt P22680); assay: LTEA_HepaRG_CYP7A1: Life Technologies and Expression Analysis (LTEA) Assay for Cytochrome P450 7A1 (CYP7A1) using HepaRG (AID 2283496)
Summary of the method: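 HepaRG, 48 h exposure, 8-pt half-log series from 100 uM, 0.5% DMSO vehicle, duplicates. Readout: TaqMan qRT-PCR mRNA vs three housekeeping genes; bidirectional curve fit against DMSO baseline.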

[8] = read-out: Glutathione S-Transferase (GSTA2), GSTA2 (gene 2939); assay: LTEA_HepaRG_GSTA2: Life Technologies and Expression Analysis (LTEA) Assay for Glutathione S-Transferase (GSTA2) using HepaRG (AID 2283497)
Summary of the method: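 qRT-PCR readout of GSTA2 transcript, normalized to three housekeeping genes, fitted bidirectionally against 0.5% DMSO baseline. Differentiated HepaRG cells received compound for 48 h at 8 concentrations (top 100 uM, half-log steps).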

[9] = read-out: growth arrest and DNA damage 45 (GADD45G), GADD45G (gene 10912); assay: LTEA_HepaRG_GADD45G: Life Technologies and Expression Analysis (LTEA) Assay for growth arrest and DNA damage 45 (GADD45G) using HepaRG (AID 2283499)
Summary of the method: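 Human hepatic HepaRG line treated 48 h with chemicals (eight concentrations, half-log steps from 100 uM); transcript induction or repression of GADD45G scored by qRT-PCR versus DMSO vehicle.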

[10] = read-out: Glutamate-cysteine ligase regulatory (GCLM), GCLM (gene 2730); assay: LTEA_HepaRG_GCLM: Life Technologies and Expression Analysis (LTEA) Assay for Glutamate-cysteine ligase regulatory (GCLM) using HepaRG (AID 2283500)
Summary of the method: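 GCLM expression quantified by qRT-PCR, normalized to three housekeeping genes, after 48 h chemical treatment of HepaRG cells in duplicate at 8 concentrations (top 100 uM, half-log steps, 0.5% DMSO). Changes fitted both directions against vehicle.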

[11] = read-out: Glutathione S-transferase M3 (GSTM3), GSTM3 (gene 2947); assay: LTEA_HepaRG_GSTM3: Life Technologies and Expression Analysis (LTEA) Assay for Glutathione S-transferase M3 (GSTM3) using HepaRG (AID 2283501)
Summary of the method: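 Changes in GSTM3 expression, an oxidative-stress marker, were scored by bidirectional curve fitting against 0.5% DMSO vehicle. Human HepaRG cultures received chemicals for 48 h in duplicate, highest concentration 100 uM with half-log dilutions.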

[12] = read-out: Heat shock 70 kDa protein 1 (HSPA1A), gene 3303; assay: LTEA_HepaRG_HSPA1A: Life Technologies and Expression Analysis (LTEA) Assay for Heat shock 70 kDa protein 1 (HSPA1A) using HepaRG (AID 2283502)
Summary of the method: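 HSPA1A expression measured by qRT-PCR with ACTB/GAPDH/POLR2A normalization; curves fitted in both directions relative to DMSO vehicle. Exposure: 48 h in HepaRG cells, duplicate 8-point half-log series from 100 uM, 0.5% DMSO, serum-free induction medium.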

[13] = read-out: 3-Hydroxy-3-Methylglutaryl-CoA Synthase 2 (HMGCS2), HMGCS2 (gene 3158); assay: LTEA_HepaRG_HMGCS2: Life Technologies and Expression Analysis (LTEA) Assay for 3-Hydroxy-3-Methylglutaryl-CoA Synthase 2 (HMGCS2) using HepaRG (AID 2283504)
Summary of the method: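 Expression of HMGCS2 in human HepaRG liver cells is measured by qRT-PCR 48 h after dosing (highest 100 uM, half-log series, 0.5% DMSO). Values come from bidirectional concentration-response fitting with DMSO as baseline.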

[14] = read-out: Insulin Like Growth Factor 1 (IGF1), IGF1 (gene 3479); assay: LTEA_HepaRG_IGF1: Life Technologies and Expression Analysis (LTEA) Assay for Insulin Like Growth Factor 1 (IGF1) using HepaRG (AID 2283506)
Summary of the method: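 Expression measured by TaqMan qRT-PCR on a Fluidigm array, with three housekeeping genes for normalisation, after 48 h treatment of HepaRG cells. Top concentration 100 uM with half-log steps, 0.5% DMSO vehicle, bidirectional fit.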

[15] = read-out: Intercellular Adhesion Molecule 1 (ICAM1), ICAM1 (gene 3383); assay: LTEA_HepaRG_ICAM1: Life Technologies and Expression Analysis (LTEA) Assay for Intercellular Adhesion Molecule 1 (ICAM1) using HepaRG (AID 2283507)
Summary of the method: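 Gain or loss of transcript in HepaRG hepatic cells is quantified by qRT-PCR after 48 h chemical exposure (up to 100 uM, half-log steps), with DMSO as baseline.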

[16] = read-out: Insulin-like growth factor-binding protein 1 (IGFBP1), IGFBP1 (gene 3484); assay: LTEA_HepaRG_IGFBP1: Life Technologies and Expression Analysis (LTEA) Assay for Insulin-like growth factor-binding protein 1 (IGFBP1) using HepaRG (AID 2283508)
Summary of the method: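 mRNA induction or loss was quantified by qRT-PCR after 48 h chemical exposure of human HepaRG cells, with 0.5% DMSO as vehicle and baseline. Concentration-response over eight points up to 100 uM.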

[17] = read-out: Interleukin 6 (IL6), IL6 (gene 3569); assay: LTEA_HepaRG_IL6: Life Technologies and Expression Analysis (LTEA) Assay for Interleukin 6 (IL6) using HepaRG (AID 2283509)
Summary of the method: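 qRT-PCR read-out of IL6 transcript, normalized to three housekeeping genes, after 48 h chemical exposure of HepaRG cells; 8-point half-log series, top 100 uM, 0.5% DMSO vehicle. Bidirectional curve fitting against DMSO baseline.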

[18] = read-out: Interleukin 6 Receptor (IL6R), IL6R (gene 3570); assay: LTEA_HepaRG_IL6R: Life Technologies and Expression Analysis (LTEA) Assay for Interleukin 6 Receptor (IL6R) using HepaRG (AID 2283510);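 as to AC50: differentiated human HepaRG liver cells in serum-free induction medium; TaqMan qRT-PCR signal normalized to ACTB GAPDH and POLR2A housekeeping genes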
Summary of the method: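 IL6R transcript level by qRT-PCR after 48 h chemical exposure (8-point, half-log, max 100 uM, 0.5% DMSO vehicle) of HepaRG cells in serum-free induction medium. Normalized to three housekeeping genes; curves fitted in both directions relative to DMSO.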

[19] = read-out: Hypoxia-inducible factor 1-alpha (Homo sapiens) (UniProt Q16665); assay: LTEA_HepaRG_HIF1A: Life Technologies and Expression Analysis (LTEA) Assay for Hypoxia-inducible factor 1 (HIF1A) Trancription factor using HepaRG (AID 2283503)
Summary of the method: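 HIF1A transcript level read by qRT-PCR (ACTB, GAPDH, POLR2A normalization) after 48 h chemical exposure of HepaRG cultures. Eight half-log concentrations, top 100 uM, 0.5% DMSO vehicle, duplicates; bidirectional curve fit against DMSO baseline.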

[20] = read-out: HGF (gene 3082); assay: LTEA_HepaRG_HGF: Life Technologies and Expression Analysis (LTEA) Assay for Hepatocyte Growth Facto (HGF) using HepaRG (AID 2283505)
Summary of the method: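 Gain or loss of HGF mRNA in human HepaRG liver cells after 48 h chemical exposure; eight concentrations up to 100 uM with 0.5% DMSO vehicle, quantified by TaqMan qRT-PCR.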

Sequence of Cytochrome P450 3A7 (Homo sapiens) (P24462 whole entry, looked up): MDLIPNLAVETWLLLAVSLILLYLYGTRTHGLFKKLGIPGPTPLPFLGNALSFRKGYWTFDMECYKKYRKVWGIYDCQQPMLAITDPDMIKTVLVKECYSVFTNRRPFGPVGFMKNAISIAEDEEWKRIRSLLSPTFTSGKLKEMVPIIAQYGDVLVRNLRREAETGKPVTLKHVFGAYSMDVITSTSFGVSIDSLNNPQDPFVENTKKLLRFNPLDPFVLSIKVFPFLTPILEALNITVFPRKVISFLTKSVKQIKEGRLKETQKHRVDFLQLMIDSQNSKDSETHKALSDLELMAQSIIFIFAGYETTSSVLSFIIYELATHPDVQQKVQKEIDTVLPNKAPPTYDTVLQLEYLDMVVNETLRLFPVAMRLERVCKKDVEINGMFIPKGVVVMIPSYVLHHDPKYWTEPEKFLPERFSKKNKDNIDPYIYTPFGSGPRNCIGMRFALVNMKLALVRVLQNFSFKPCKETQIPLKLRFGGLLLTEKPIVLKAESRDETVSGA
Sequence of Hypoxia-inducible factor 1-alpha (Homo sapiens) (Q16665 whole entry, looked up): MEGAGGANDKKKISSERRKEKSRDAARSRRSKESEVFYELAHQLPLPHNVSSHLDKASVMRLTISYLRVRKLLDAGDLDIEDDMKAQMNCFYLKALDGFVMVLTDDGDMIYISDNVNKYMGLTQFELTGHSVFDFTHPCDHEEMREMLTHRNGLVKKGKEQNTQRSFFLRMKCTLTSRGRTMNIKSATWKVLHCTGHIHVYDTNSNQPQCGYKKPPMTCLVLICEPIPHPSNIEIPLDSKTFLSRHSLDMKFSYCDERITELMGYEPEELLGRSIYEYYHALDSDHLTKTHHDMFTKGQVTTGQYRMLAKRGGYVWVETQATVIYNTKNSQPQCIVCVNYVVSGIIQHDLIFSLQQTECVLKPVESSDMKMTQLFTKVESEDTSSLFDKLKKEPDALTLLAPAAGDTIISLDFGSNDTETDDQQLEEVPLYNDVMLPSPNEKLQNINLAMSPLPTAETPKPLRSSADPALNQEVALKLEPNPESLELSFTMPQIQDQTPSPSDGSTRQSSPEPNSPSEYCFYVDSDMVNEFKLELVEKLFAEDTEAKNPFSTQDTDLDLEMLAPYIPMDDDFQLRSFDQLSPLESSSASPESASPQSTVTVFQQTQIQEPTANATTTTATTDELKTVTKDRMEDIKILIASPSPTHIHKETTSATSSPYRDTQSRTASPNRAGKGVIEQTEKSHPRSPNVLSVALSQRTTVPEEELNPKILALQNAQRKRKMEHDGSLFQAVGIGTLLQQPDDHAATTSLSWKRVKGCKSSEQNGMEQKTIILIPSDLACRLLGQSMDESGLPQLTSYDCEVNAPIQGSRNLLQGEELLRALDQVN

O=C(CCCN1CCC(O)(c2ccc(Cl)cc2)CC1)c1ccc(F)cc1
AC50 [1]: 94.4 µM (active) | outcome [2]: inactive | AC50 [3]: 75.8 µM (active) | outcome [4]: inactive | AC50 [5]: 93.2 µM (active) | AC50 [6]: 64 µM (active) | AC50 [7]: 82 µM (active) | AC50 [8]: 78 µM (active) | AC50 [9]: 50 µM (active) | AC50 [10]: 71.9 µM (active) | outcome [11]: inactive | AC50 [12]: 74.3 µM (active) | AC50 [13]: 84.4 µM (active) | AC50 [14]: 78.5 µM (active) | AC50 [15]: 75 µM (active) | AC50 [16]: 71.1 µM (active) | AC50 [17]: 80.9 µM (active) | AC50 [18]: 50 µM (active)

N=C(N)c1ccc(OCCCCCOc2ccc(C(=N)N)cc2)cc1
AC50 [1]: 27.1 µM (active) | outcome [2]: inactive | AC50 [5]: 4.05 µM (active) | AC50 [6]: 3.87 µM (active) | AC50 [7]: 6.66 µM (active) | AC50 [8]: 7.03 µM (active) | AC50 [9]: 4.37 µM (active) | outcome [10]: inactive | AC50 [11]: 5.05 µM (active) | AC50 [12]: 26.5 µM (active) | AC50 [19]: 4.28 µM (active) | AC50 [13]: 7.77 µM (active) | AC50 [20]: 13.8 µM (active) | AC50 [14]: 11.1 µM (active) | AC50 [15]: 10.9 µM (active) | AC50 [16]: 3.52 µM (active) | AC50 [17]: 9.85 µM (active) | AC50 [18]: 29.3 µM (active)

OCC(CO)(CBr)CBr
outcome [1]: inactive | outcome [2]: inactive | outcome [3]: inactive | outcome [4]: inactive | outcome [5]: inactive | outcome [6]: inactive | outcome [7]: inactive | outcome [8]: inactive | outcome [9]: inactive | outcome [10]: inactive | outcome [11]: inactive | outcome [12]: inactive | outcome [19]: inactive | outcome [13]: inactive | outcome [20]: inactive | outcome [14]: inactive | outcome [15]: inactive | outcome [16]: inactive | outcome [17]: inactive | outcome [18]: inactive

O=C1NS(=O)(=O)c2ccccc21
outcome [1]: inactive | outcome [2]: inactive | outcome [3]: inactive | outcome [4]: inactive | outcome [5]: inactive | outcome [6]: inactive | outcome [7]: inactive | outcome [8]: inactive | outcome [9]: inactive | outcome [10]: inactive | outcome [11]: inactive | outcome [12]: inactive | outcome [19]: inactive | outcome [13]: inactive | outcome [20]: inactive | outcome [14]: inactive | outcome [15]: inactive | outcome [16]: inactive | outcome [17]: inactive | outcome [18]: inactive
